# Assay outcomes as filed in PubChem.
# A selection: hits, their analogues and other compounds. The true share with any hit is near 9.4%.
# IMPase Li inh = cell-permeable IMPase inhibitors with lithium potentiation; CHO-M1 cells, IP1 TR-FRET (IP-One), carbachol + lithium; Potency, µM (highest dose often 59.4 µM), inactives show at the top dose activity, negative = IMPase inhibition, actives largely listed as inhibitors; hit rate 0.35% among 210,000;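 further: IP1 builds up when IMPase is blocked and the TR-FRET signal falls; potency means the concentration at half of the fitted maximal effect; plate controls were basal vehicle for no effect and high inhibitor control for full effect; nearly all actives have a fitted effect of over 50% in size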
#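 CHO-M1, 2000 cells/well, 16–30 h culture; cpd + low Li+, 30 min 37C; lysis with d2-IP1/Eu-anti-IP1 Ab, 10 min RT; TR-FRET 665/620 ratio and 620 channel; AC50 via Hill.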
# HPGD inh = HPGD (human) dehydrogenase inhibition; purified HPGD, NADH fluorescence kinetic, PGE2 substrate; Potency, µM, without a hit: at the highest dose activity change, negative = inhibition, usual class: inhibitors; hit rate 4.3% among 150,000; AID 894; active means well fitted inhibition curve with a large enough effect, not every such curve was filed as active; inconclusive means small, poorly fitted or top-dose-only effect, or another doubt; inactive means no such curve, though single readings can be large or run the other way; further: potency means the concentration at half of the fitted maximal effect; on the % scale 0 is the no-effect control and ±100 the full control effect
#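 NADH formation kinetics: reaction with 30 uM PGE2 and 1 mM NAD+ (final), 20 nM enzyme, Tris-HCl pH 8 with Tween 20, after 15 min compound preincubation at room temperature. Fluorescence change, last versus first of five reads.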
# HTT ATP protect = cytoprotection in Huntington HTT-Q103 PC12 cell model | PC12 HTT-Q103 induced, cytoprotection, ATP luminescence, 40 h | Potency, µM (top dose mostly 56.4 µM), inactives show cytoprotection (ATP increase), hits mostly activators | hit rate 0.14% among 230,000; further: potency means the concentration at half of the fitted maximal effect; % of control where 0% means no effect; nearly all actives have a fitted effect of over 45% in size
#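 PC12 cells stably carrying ecdysone-inducible Htt exon 1 (Q103)–GFP were induced with 100 nM tebufenozide (final) alongside library compounds in a dose series. Cytoprotection was scored as retained ATP by ATPlite luminescence.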
# ALDH1A1 block = blocks purified human ALDH1A1 activity; AID 1030; Purified ALDH1A1, NADH fluorescence, propionaldehyde substrate; hit rate 7.3% among 220,000; Potency, µM (highest dose often 75.3 µM), without a hit: at the highest dose activity, negative = inhibition, usual class: inhibitors; active means well fitted inhibition curve with a large enough effect, not every such curve was filed as active; inconclusive means small, poorly fitted or top-dose-only effect, or another doubt; inactive means no such curve, though single readings can be large or run the other way;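 further: potency means the concentration at half of the fitted maximal effect; plate controls were no enzyme wells and a reference inhibitor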
# Target sequence (P00352 whole entry, looked up): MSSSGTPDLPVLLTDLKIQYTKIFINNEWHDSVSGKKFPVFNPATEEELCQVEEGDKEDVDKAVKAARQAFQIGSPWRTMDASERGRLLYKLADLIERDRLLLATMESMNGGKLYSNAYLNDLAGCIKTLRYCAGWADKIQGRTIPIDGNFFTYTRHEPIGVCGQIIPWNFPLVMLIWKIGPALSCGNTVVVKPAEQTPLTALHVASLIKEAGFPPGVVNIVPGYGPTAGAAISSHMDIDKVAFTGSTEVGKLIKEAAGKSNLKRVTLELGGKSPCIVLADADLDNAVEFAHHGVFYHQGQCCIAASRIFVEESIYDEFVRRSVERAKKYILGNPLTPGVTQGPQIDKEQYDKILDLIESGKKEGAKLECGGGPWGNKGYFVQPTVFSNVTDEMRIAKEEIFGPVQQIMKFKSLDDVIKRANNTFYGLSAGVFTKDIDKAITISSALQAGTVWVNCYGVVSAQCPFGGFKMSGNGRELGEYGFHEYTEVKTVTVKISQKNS
# IMPase inh = membrane-permeable compound that blocks inositol monophosphatase | inhibition (IP1 accumulation), % at 46.1 µM | P97697 | AID 901 | 120,000 tested, under 10 active | CHO-M1 cells, IP1 accumulation, HTRF TR-FRET ratio; active means well fitted curve in the direction sought with a large enough effect in the signal ratio, not every such curve was filed as active; inconclusive means small, poorly fitted or top-dose-only effect, or a change in a side signal; inactive means no such curve, though single readings can be large or run the other way; the % refers to the signal ratio;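 further: cells stimulated with carbachol in lithium chloride buffer; plate controls were DMSO basal wells for no effect and reference inhibitor wells for full effect; higher means more IMPase inhibition seen as more IP1 and lower FRET ratio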
# Target sequence (P97697 whole entry, looked up): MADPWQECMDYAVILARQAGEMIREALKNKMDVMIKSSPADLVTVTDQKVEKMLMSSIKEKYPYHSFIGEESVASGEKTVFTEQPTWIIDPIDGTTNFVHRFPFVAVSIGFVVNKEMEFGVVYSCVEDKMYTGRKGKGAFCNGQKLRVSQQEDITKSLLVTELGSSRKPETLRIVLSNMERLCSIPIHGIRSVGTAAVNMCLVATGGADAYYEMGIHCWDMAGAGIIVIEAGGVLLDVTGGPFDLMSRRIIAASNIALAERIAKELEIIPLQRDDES
#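 CHO-M1, 2000 cells/well, cultured 16–30 h; cpd up to 46 uM; carbachol (50 uM solution, stimulation buffer w/ 50 mM LiCl, pH 7.4), 30 min 37C; IP-One TR-FRET, 10 min RT; Ex 320/Em 665, 620; Hill-fit AC50.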
# HTT aggregate = inhibitors of mutant huntingtin aggregate formation in PC12 cells. hit rate 1.1% among 220,000. PC12 HttQ103-GFP aggregates, Acumen cytometry, 40 h. AID 1688. Potency, µM (titrated, usually from 46.1 µM), for inactives: top-dose activity change, negative = inhibition, actives largely listed as inhibitors; further: potency means the concentration at half of the fitted maximal effect; on the % scale 0 is the no-effect control and ±100 the full control effect; nearly all actives have a fitted effect of over 60% in size
#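 Using laser scanning cytometry, GFP-positive aggregates were counted after lysis of PC12 cells induced with 100 nM tebufenozide to express HTT exon 1 Q103–GFP. Compounds were tested in titration.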
# The depositor's hits bear a star; ? = inconclusive; . = not tested or not shown; [ ] = remark or other dose. Unless noted, the call rests on the fitted dose curve; in most records, active means well fitted curve in the direction sought with a large enough effect; inconclusive means small, poorly fitted or top-dose-only effect, or another doubt; inactive means no such curve, though single readings can be large; an effect the other way counts as inactive or inconclusive.
SMILES,IMPase Li inh,HPGD inh,HTT ATP protect,ALDH1A1 block,IMPase inh,HTT aggregate
Cc1cc(C)c(C(=O)/C=C/c2ccco2)c(=O)[nH]1,-4%,.,7%[10 µM],11µM*,.,5%[9.22 µM]
CC(=O)Nc1ccc(N/C=C/C(=O)c2ccco2)cc1,11%[38.3 µM],25µM*,-16%,4.5µM*,3,9%
O=[N+]([O-])c1ccc(S(=O)(=O)Cc2ccccc2)c([N+](=O)[O-])c1,7%,-15%,-104%[10 µM],1.3µM*,.,.
Cc1ccc(-c2ccc(/C=N/n3cnnc3)o2)cc1,.,.,2%[10 µM],?,.,17%[9.22 µM]
C/C(=N/N=C/c1ccc(N(C)C)cc1)c1ccccc1,-13%,-16%,.,25µM*,.,-5%
Cc1cnc(C(=O)Nc2cccc3cccnc23)cn1,-1%[38.3 µM],?,-75%,?,-5,0.89µM*
CCNc1ncc2nc(C)c(=O)n(Cc3cccs3)c2n1,0%,.,-52%,?,.,.
CS(=O)(=O)N1N=C(c2ccccc2)CC1c1ccc2c(c1)OCO2 (configuration not stated),14%,-8%,11%[10 µM],2.4µM*,.,-9%
CCN1/C(=C/c2cc[n+](C)cc2)C=Cc2cc(C)ccc21,48%,-1%,-59%[10 µM],?,.,8.9µM*
COCCn1c(=O)c(CCc2ccccc2)nc2cnc(Oc3ccc(OC)cc3)nc21,11%,.,-97%,?,.,.
CCOc1cc(C=C2C(=O)c3ccccc3C2=O)ccc1OCC(=O)Nc1ccc(C)cc1,.,.,8%[10 µM],15µM*,-25,5%
CCOC(=O)c1cc(NC(=O)c2ccc(C)cc2)c(=O)n2c1oc1ccc(Cl)cc12,.,.,.,.,0,.
CC1(C)OC(=O)C(=CNc2cccc(C(=O)O)c2)C(=O)O1,2%[38.3 µM],-13%,10%,-1%,2,-2%
N#CCCn1c(=O)c(-c2cccs2)nc2cnc(Oc3cccc(Cl)c3)nc21,?,?,8%,?,.,.
Cc1ccc2[nH]c(=O)c(CN(Cc3nnnn3C3CCCC3)C3CCCCC3)cc2c1,-15%[38.3 µM],-10%,-12%[10 µM],25µM*,1,-11%
CC(=O)N[C@@H](Cc1c[nH]c2ccccc12)C(=O)OCC(=O)NCc1ccc2c(c1)OCO2,16%,.,-3%[10 µM],5µM*,.,20%
COc1ccc(-c2cnc(NCc3cc4c(cc3[N+](=O)[O-])OCO4)n2C)cc1,11%,2%,-1%[10 µM],?,15,8%
CCOC(=O)c1sc(NC(=O)c2ccncc2)c(C#N)c1C,1%,14µM*,.,3.2µM*,.,20µM*
Cc1ccc(C#CC2C=CC(Oc3ccc4c(c3)OCO4)C(CO)O2)c(C)c1 (configuration not stated),.,.,5%[10 µM],0%[13.5 µM],.,.
COc1cc(Cl)ccc1NC(=S)N(CCN1CCOCC1)C1CCN(C(C)=O)CC1,-6%,.,-12%,0%,.,-10%
C=C1Cc2c(Cl)cc3[nH]c4c5c3c2[C@@]2(O)[C@@H]1C[C@@H]2C(C)(C)O[C@H]5[C@@H]1CC[C@@]2(O)[C@@]35O[C@@H]3[C@@H](O)[C@@H](C(=O)O)O[C@H]5CC[C@]2(C)[C@@]41C,8%,.,-151%,-6%,.,.
Nc1nc(NCc2ccco2)nc(N2CCCCC2)c1[N+](=O)[O-],3%,-5%,.,4µM*,.,23%
CCCC(=O)Nc1sc(Cc2ccccc2)c(C)c1C(N)=O,18%,.,6%[10 µM],1.8µM*,.,8%[9.22 µM]
C=CCN1C(=O)/C(=c2\sc3nc(=O)c(Cc4ccccc4)nn3c2=O)c2ccccc21,.,.,25%[10 µM],3.5µM*,.,17%[9.22 µM]
COc1ccccc1N1C(=O)CC(N2CCc3ccccc32)C1=O (configuration not stated),10%[38.3 µM],-13%,0%,?,3,?
SMILES,IMPase Li inh,HPGD inh,HTT ATP protect,ALDH1A1 block,IMPase inh,HTT aggregate
CN(C)S(=O)(=O)N(CC(=O)Nc1ccc(Br)cc1F)c1ccccc1,.,.,.,.,5,.
COC(=O)c1cc(NC(=S)N2CCN(C(=O)C3CCCO3)CC2)cc(C(=O)OC)c1 (configuration not stated),0%,.,-19%,?,.,-5%
CCC1=C2CC[C@H]3C(=O)N(CC(=O)OC)C(=O)[C@H]3[C@H]2[C@@]2(C)C(=O)N(Cc3ccccc3)C(=O)N2C1=O,-6%,-2%,-51%,-1%,.,.
O=C(NCc1cccnc1)C(=O)C1C(=O)Nc2ccccc21 (configuration not stated),.,.,11%[10 µM],?,.,8%[9.22 µM]
N#Cc1c(NC(=O)CSc2nnnn2C2CCCC2)sc2c1CCCC2,26%[38.3 µM],-21%,16%[1.9 µM],3.5µM*,3,-6%
O=C(O)C12CC3CC(C1)CC(n1ncc(N4CCN(c5ccccc5)CC4)c(Cl)c1=O)(C3)C2,-9%,-5%,-1%[10 µM],7.1µM*,.,19%
O=C(CSc1c2c(nc3ccccc13)CCCC2)NCc1ccco1,-7%,.,?,?,.,13µM*
Cn1c(=O)c(S(=O)(=O)C(C)(C)C)c(O)c2ccccc21,3%,-10%,6%[0.074 µM],3%,.,9%
CC(C)NC(=O)Cn1nnc(-c2ccc(Cl)cc2)n1,.,.,-17%[10 µM],10µM*,0,13µM*
Cc1[nH]c(=O)[nH]c(=O)c1CSc1nnc(CCCCCNC(=O)OC(C)(C)C)o1,-1%[38.3 µM],25µM*,-15%[0.074 µM],4%,-2,23%
CC(C)(C)OC(=O)NCCCC[C@H](NC(=O)c1nc[nH]c1C(=O)NC(c1ccccc1)c1ccccc1)C(=O)OC(C)(C)C,-8%,.,5%[10 µM],2.8µM*,.,1%[9.22 µM]
COc1ccc(N2C(=O)[C@@H]3[C@H](C2=O)[C@H]2c4ccccc4C=CN2[C@@H]3C(=O)Nc2ccccc2)cc1,14%[38.3 µM],-22%,-5%,25µM*,-3,10%[1.84 µM]
CN1C(=O)C(O)(CC(=O)c2cccc(-n3cccc3)c2)c2ccccc21 (configuration not stated),16%[38.3 µM],-20%,-24%,?,14,5%
CCOC(=O)CNc1cccc(C(F)(F)F)c1,-1%,.,3%,-7%,.,5%
Cc1cccc(Nc2nnc(-c3ccc(C)c(S(=O)(=O)N4CCN(C)CC4)c3)c3ccccc23)c1,.,.,.,.,7,.
CNC(=O)[C@@H]1O[C@@H](n2cnc3c(N)ncnc32)[C@@H](O)[C@H]1O,.,.,-12%[1.9 µM],.,-9,.
Cc1ccc(/C=C/C(=O)c2c(C)cc(C)[nH]c2=O)cc1,-5%[38.3 µM],-14%,9%,-3%,?,?
O=C(O)c1ccccc1C(=O)Nc1ccccc1,-1%[38.3 µM],-16%,11%[10 µM],?,-12,10%
O=C(NCc1ccco1)c1nc2ccccc2s1,20%[38.3 µM],?,2%,?,-5,5%
CCc1nc2nc(C)c(NS(=O)(=O)c3ccc(C)cc3)c(=O)n2[nH]1,.,.,.,.,-5,.
COc1ccc(OC)c(/C=C2\S/C(=N/NC(=O)c3ccc4ccccc4c3)NC2=O)c1,-5%,4µM*,19%[10 µM],?,.,?
Cc1cc(F)ccc1NC(=O)c1ccc(NS(=O)(=O)c2cc(C(C)(C)C)ccc2C)cc1,-3%,-11%,40%[10 µM],2.5µM*,.,11%
